# Records with an inconclusive call do not appear. Unmarked numbers belong to inactive results. Activity calls are given as the source filed them. Calls come from the whole dose curve; as a rule, active = well fitted inhibition curve with a large enough effect; inconclusive = small, poorly fitted or top-dose-only effect; inactive = no such curve, though single readings can be large or run the other way.
# Assay: qHTS Screen of the MIPE 4.0 Collection Against Ewings Sarcoma (TC71) (AID 1259253); note: nearly all actives have a fitted effect of over 40% in size;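 for viability (% of DMSO): 100% = DMSO-treated cells and 0% = medium-only wells without cells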
# Conditions: TC71 Ewing sarcoma viability, CellTiter-Glo, 48 h; series mostly up to 45.8 µM; viability (% of DMSO): at the top concentration
# Source text: There is a large unmet medical need for treatments for Ewing sarcoma, a pediatric sarcoma. We sought to identify compounds that inhibited Ewing sarcoma cells in vitro with the goal to then test promising drugs in two drug combinations in vitro to look for synergistic drug combinations. Promising combinations would then proceed to additional validation, including in vivo testing.
# Using the NCATS developed oncology compound library called the Mechanism of Interrogation Plate (MIPE), four Ewing sarcoma cell lines were evaluated (TC32, TC71, RDES, EW8). Compounds, in a 12-point titration series, were incubated with cells for 48 hours and the read out was cell viability (CellTiter-Glo from Promega). These initial experiments were used to select appropriate concentrations of each single agent for subsequent two-drug matrix combinations such that the concentrations in the matrices would span both activity and non-activity.
# Cells, in the log phase of growth, were seeded in 5 uL of RPMI plus 5% FBS, […] L-glutamine, 100 U/ml penicillin and 100 ug/ml streptomycin into 1536-well solid-bottom white tissue culture treated Greiner Bio One Plates (789173-F) using a MultiDrop Combi (Thermofisher Scientific) dispenser and a small sterile cassette. One column was media alone to be used as a :"no cells" control. The plates were then covered with sterilized stainless steel gasketed lids from Kalypsys. After allowing cells to attach for 4 hours, 23 nL of test compound or control (negative control DMSO and positive control 9.2 uM Bortezomib-final) were added from a 1536-well polypropylene compound source plate to each well using a 1536 head pin tool from Kalypsys. Cells were then incubated for 48 hours at 37C, 95% relative humidity and 5% CO2. After 48 hours, plates were removed from the incubator and 3 uL of CellTiter-Glo (Promega) was added using an Aurora Flying Reagent Dispenser Bioraptor. Plates were incubated at room temperature for 10 minutes prior to reading the luminescence on the Viewlux (PerkinElmer). The relative luciferase units are used to calculate the percent activity using the activity of DMSO in the cells and no cells columns for normalization of no inhibition and full inhibition respectively.
# Potency is the fitted concentration of half-maximal effect.
Structure (SMILES),viability (% of DMSO),Potency
C[C@H]1C[C@H]2[C@@H]3CCC4=CC(=O)C=C[C@]4(C)[C@@H]3C(=O)C[C@]2(C)[C@@]1(O)C(=O)CO,117%,
C[C@H](NC(=O)C(C#N)=Cc1cccc(Br)n1)c1ccccc1,,20900 nM (active)
O=C(NC1CC1)c1cccc(-c2ccc3c(NC(=O)C4CC4)n[nH]c3c2)c1,,1320 nM (active)
NC(=O)N1CCC(CC(=O)N2CCC([C@H]3c4ncc(Br)cc4CCc4cc(Cl)cc(Br)c43)CC2)CC1,,16600 nM (active)
CCOC(=O)C1=C(C)NC(=S)NC1c1cccc(O)c1 (stereo not given),,105 nM (active)
COc1ccc2cc([S+]([O-])Cc3ncc(C)c(OC)c3C)nc2c1,111%,
CN(C)c1ccc(C(=O)NCCCCCCC(=O)NO)cc1,,590 nM (active)
CCOC(=O)N1CCN([N+]([O-])=NOc2ccc([N+](=O)[O-])cc2C#N)CC1,,2640 nM (active)
Cc1ncc(-c2ccnc(Nc3ccc(S(C)(=O)=O)cc3)n2)n1C(C)C,,2640 nM (active)
CCOC(=O)N1CCN([N+]([O-])=NOc2ccc([N+](=O)[O-])cc2[N+](=O)[O-])CC1,,10500 nM (active)
CC1(C)CC(O)CC(C)(C)N1[O],133%,
Cc1ccc(O)c(C(CCN(C(C)C)C(C)C)c2ccccc2)c1 (stereo not given),95.9%,
CC1=C(C(=O)Nc2cc3cn[nH]c3cc2F)C(c2ccc(Cl)cc2F)N=C(c2ccnc(Cl)c2)N1 (stereo not given),,14800 nM (active)
CC(=O)O[C@H]1C[C@@H]2CC[C@H]3[C@H]4C[C@H]([N+]5(C)CCCCC5)[C@@H](OC(C)=O)[C@@]4(C)CC[C@@H]3[C@@]2(C)C[C@H]1[N+]1(C)CCCCC1,,1050 nM (active)
Cc1cnn(C)c1C(=O)Nc1cc(Nc2ccc3c(C=Cc4ccccn4)n[nH]c3c2)ccc1F,,16600 nM (active)
O=C(O)[C@H](CC(=O)N1C[C@@H]2CCCC[C@H]2C1)Cc1ccccc1,120%,
O=C(O)C[C@H](O)C[C@H](O)C=Cc1c(C2CC2)nc2ccccc2c1-c1ccc(F)cc1,,1870 nM (active)
C=CC1=C(C(=O)O)N2C(=O)[C@@H](NC(=O)C(=NO)c3csc(N)n3)[C@H]2SC1,120%,
COc1cc(C)c(Sc2cnc(NC(=O)c3ccc(CNC(C)C(C)(C)C)cc3)s2)cc1C(=O)N1CCN(C(C)=O)CC1 (stereo not given),,14800 nM (active)
CCCCCN=C(N)NN=Cc1c[nH]c2ccc(OC)cc12,,10500 nM (active)

Structure (SMILES),viability (% of DMSO),Potency
COc1ccc([C@@H]2CNC(=O)C2)cc1OC1CCCC1,,2350 nM (active)
CN1[C@H]2CC(OC(=O)[C@@H](CO)c3ccccc3)C[C@H]1[C@H]1O[C@H]12 (stereo not given in full),112% [at 23.2 µM],
COc1cc([C@@H]2c3cc4c(cc3[C@@H](O[C@@H]3O[C@@H]5CO[C@@H](c6cccs6)O[C@@H]5[C@H](O)[C@@H]3O)[C@H]3COC(=O)[C@H]23)OCO4)cc(OC)c1O,,148 nM (active)
COc1cc(C)c(C=CC(C)=CC=CC(C)=CC(=O)O)c(C)c1C,133%,
C[C@@H]1[C@H](C)CC[C@]2(C(=O)O)CC[C@]3(C)C(=CC[C@@H]4[C@@]5(C)C[C@@H](O)[C@H](O)[C@@](C)(CO)[C@H]5CC[C@]43C)[C@@H]12,128%,
Cc1cnc(Nc2ccc(CN3CCOCC3)cc2)nc1Nc1cccc(S(=O)(=O)NC(C)(C)C)c1,,3320 nM (active)
CCN(C(=O)c1c(O)c2c(Cl)cccc2n(C)c1=O)c1ccccc1,112%,
CN1CCc2c(c3ccccc3n2Cc2ccc(C(=O)NO)cc2)C1,,16600 nM (active)
CCCNS(=O)(=O)Nc1ncnc(OCCOc2ncc(Br)cn2)c1-c1ccc(Br)cc1,132%,
CC(C(C)N1CC(=O)NC(=O)C1)N1CC(=O)NC(=O)C1 (stereo not given),,590 nM (active)
CN(C)c1ccc2cc(C(=O)N[C@@H](CCCN=C(N)CCl)C(=O)NCc3ccccc3)ccc2c1,,11800 nM (active)
COc1cc2c(Nc3ccc(Cl)c(Cl)c3F)ncnc2cc1OCC1C[C@@H]2CN(C)C[C@H]2C1,,10500 nM (active)
Cn1cnc2c(F)c(Nc3ccc(Br)cc3F)c(C(=O)NOCCO)cc21,104%,
C=CC[C@@H]1C=C(C)C[C@H](C)C[C@H](OC)[C@H]2O[C@@](O)(C(=O)C(=O)N3CCCC[C@H]3C(=O)O[C@H](C(C)=C[C@@H]3CC[C@H](O)[C@H](OC)C3)[C@@H](C)[C@@H](O)CC1=O)[C@@H](C)C[C@@H]2OC,,1870 nM (active)
CCN(CC)Cc1ccc2cc(COC(=O)Nc3ccc(C(=O)NO)cc3)ccc2c1,,662 nM (active)
Cc1cc(Nc2ncc3c(n2)N(C)C(=O)N(c2cc(NC(=O)c4cccc(C(F)(F)F)c4)ccc2C)C3)n(C)n1,,372 nM (active)
CNC(=O)c1ccc(Nc2cc(Nc3ccccc3S(=O)(=O)C(C)C)c3cc[nH]c3n2)nc1,,4180 nM (active)
COc1ccc(C[C@@H](C)[C@@H](C)Cc2ccc(OC)c(OC)c2)cc1OC,,1180 nM (active)
O=C(C=CC=Cc1ccc2c(c1)OCO2)N1CCCCC1,115%,
CN1C(C(=O)Nc2ccccn2)=C(O)c2sc(Cl)cc2S1(=O)=O,,3720 nM (active)

# — PubChem BioAssay (NCATS)
